HSV replic up: enhancers of HSV replication in host cells, fold increase, host cell viability | HSV replication augmentation in cells | maximum fold increase | hit rate 0.005% among 220,000; in the data active = maximum fold increase above about 1.5; inconclusive = no clear call, values can overlap the other calls; tested in PC3 cells
Insulin prom inh: inhibitors of insulin promoter-driven GFP, primary screen, imaging, TRM-6 cells (human fetal islet line), eGFP reporter, cell count | reporter expression induced with tamoxifen | inhibition, % at 2 µM | hit rate 0.9% among 130,000 | AID 1273, 2008;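 active = inhibition above the mean plus 3 SD, with well images judged a real hit on visual review, cut at about 60% in these data, passing the limit was not always enough; inconclusive = inhibition over the cutoff but images rejected on review; inactive = inhibition not above the cutoff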
TbHK1 inh: Trypanosoma brucei hexokinase 1 inhibitors, primary screen, biochemical, G6PDH-coupled NADH absorbance, MLSCN library; hexokinase 1 [Trypanosoma brucei]; recombinant TbHK1, G6PDH-coupled NADH A340; inhibition, % at 10 µM; hit rate 0.11% among 220,000;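 active = inhibition of 50% or more in the single-dose primary screen; inactive = inhibition below 50%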
ROMK primary: ROMK potassium channel modulators, primary screen, cell-based, thallium flux, MLSMR library | ATP-sensitive inward rectifier potassium channel 1 (Homo sapiens), P48048 | Tet-inducible ROMK, thallium flux fluorescence; actives lie on both sides | B-score at 10 µM | hit rate 2% among 130,000 | AID 1918, 2009;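 active = signal ratio slope over the read window, or its plate-corrected B-score, at least 3 SD from the plate mean, either direction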;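 also: B-score of the F/F0 ratio slope over 7 to 12 s after thallium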
Target sequence (P48048 whole entry, looked up): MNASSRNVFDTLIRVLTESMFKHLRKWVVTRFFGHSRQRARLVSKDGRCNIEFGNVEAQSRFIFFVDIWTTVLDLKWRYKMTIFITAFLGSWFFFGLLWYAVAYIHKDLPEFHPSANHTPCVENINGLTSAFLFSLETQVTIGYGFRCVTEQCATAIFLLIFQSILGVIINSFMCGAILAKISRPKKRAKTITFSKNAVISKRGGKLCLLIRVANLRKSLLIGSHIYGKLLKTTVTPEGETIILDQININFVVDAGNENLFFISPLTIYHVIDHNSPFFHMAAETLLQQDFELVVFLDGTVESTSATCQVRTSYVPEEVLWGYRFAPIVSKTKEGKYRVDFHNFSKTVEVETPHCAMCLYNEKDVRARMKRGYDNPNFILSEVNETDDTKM
Insulin prom up: insulin promoter activators in MIN6 cells, imaging, high-content screening, mouse beta cells | z-score at 5 µM | AID 1625, 2009 | MIN6 insulin promoter-GFP reporter; hits give high values | hit rate 0.3% among 190,000;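 active = z-score above 3 at 5 µM with at least 500 cells counted in the well; inconclusive = wells under 500 cells, flagged as cytotoxic or low count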
Starred values were filed as active, the others as inactive; i = inactive; u = inconclusive; x = no result shown. Shown is part of a subset that was picked to be rich in hits.

SMILES	HSV replic up	Insulin prom inh	TbHK1 inh	ROMK primary	Insulin prom up
Cc1ccc(C)c(NC(=O)c2ccccc2NC(=O)C2CCCO2)c1 (stereo not given)	i	x	-1.0	x	-0.08
CCc1nnc(NC(=O)CSc2nnc(Cc3cc(=O)[nH]c(=O)[nH]3)n2-c2ccc(OC)cc2)s1	i	77.8*	1.5	0.00372	0.24
Cc1cc(/C=N/NC(N)=S)c(C)n1-c1cccc(Cl)c1	i	x	-17.4	2.21	-0.2
Cc1cc(=O)oc2cc(NC(=O)c3cc([N+](=O)[O-])ccc3N3CCOCC3)ccc12	i	x	-19.7	-0.595	0.38
Cc1cc(C)n(-c2cccc(C(=O)O)c2)n1	i	21.4	-4.4	0.608	0.36
N#CCCCN1C(=O)C(=C(C#N)C#N)c2ccccc21	i	x	-6.0	-0.146	0.18
COC(=O)C1=C(C(=O)OC)C2(OC1c1ccccc1C)C(=O)c1ccccc1C2=O (stereo not given)	i	42.1	-11.4	0.668	0.39
CCOC(=O)C1=C(O)C(=O)N(c2ccc(S(N)(=O)=O)cc2)C1c1ccc(Br)cc1 (stereo not given)	i	x	-29.3	x	0.35
Cc1cccc(C(=O)N2c3ccccc3C(=O)OC2c2ccc3c(c2)OCO3)c1 (stereo not given)	x	x	2.9	0.743	0.64
CC(C)(C)c1ccc(OCCCNCc2ccccc2)cc1	i	13.3	15.3	-0.905	0.61
Cc1ccccc1OCCC(=O)Nc1ccc(Cl)cc1F	x	-33.3	-4.1	-0.423	0.32
O=C(CN1C(=O)/C(=C\c2cccc(Cl)c2)Oc2ccccc21)N1CCN(c2ccccn2)CC1	i	-45.5	-11.9	-0.156	-1.63
CCOc1ccc(N(C(=O)Cn2nnc3ccccc32)C(C(=O)NC(C)(C)CC)c2cccn2C)cc1 (stereo not given)	i	-462.5	-0.6	x	0.57
CC(C)Cn1c(N)c(C(=O)COC(=O)c2cccnc2Cl)c(=O)n(C)c1=O	i	-27.3	-1.3	-0.757	-0.29
c1csc(-c2cn3ccc4ccccc4c3n2)c1	i	85.7*	-5.9	x	1.3
O=C(C1=NN(c2ccccc2)C2C(=O)N(c3cccc(Cl)c3)C(=O)C12)c1ccccc1 (stereo not given)	u	-17.9	-0.5	-0.152	3.17*
CN(C)S(=O)(=O)c1ccc(C(=O)Nc2nnc(SCc3cccc(F)c3)s2)cc1	i	-48.0	6.8	0.286	0.06
Cc1ccn2c(NC3CCCCC3)c(C)nc2c1	i	x	5.3	x	3.89*
Cc1ccc2nc(-c3cccc(N)c3)[nH]c2c1	i	80.0*	-7.9	x	x
Cc1cccc(N/N=C(\C#N)S(=O)(=O)C(C)(C)C)c1	i	90.9*	-13.2	-0.713	1.53
CC(=O)C(=Cc1cn(-c2ccccc2)nc1-c1ccccc1)C(C)=O	i	x	-7.1	-0.0214	3.2*
Nc1cccc2c1C(=O)N(C(=O)c1cccc(S(=O)(=O)N3CCCC3)c1)C2=O	i	39.1	-0.4	-0.978	3.15*
Cc1cccc(N2CCN(C(=O)C(C)C)CC2)c1C	i	78.6*	13.8	x	0.12
O=C(CN1CCCCC1)Nc1ccc(NC(=O)c2ccc(Cl)cc2)cc1Cl	i	-26.7	2.2	x	x
CC(C)C[C@H](NC(=O)c1[nH]cnc1C(=O)Nc1ccccc1)C(=O)OC(C)(C)C	i	x	5.0	x	-0.69
SMILES	HSV replic up	Insulin prom inh	TbHK1 inh	ROMK primary	Insulin prom up
O=c1oc(-c2cccs2)nc2sc3c(c12)CCC3	i	-14.8	-5.2	x	-0.55
CCSc1nnc(NC(=O)C(C)(C)C)s1	i	77.4*	1.5	x	-0.34
C/[N+]([O-])=C\c1coc2ccccc2c1=O	i	29.0	-11.2	-0.183	-0.78
Cc1c(NC(=O)c2cnn3cccnc23)c(=O)n(-c2ccccc2)n1C	i	75.0*	-5.8	x	-0.6
O=C(c1ccc(Br)s1)N1CCN(c2ncccn2)CC1	i	19.1	-3.4	0.0503	-0.35
COc1ccccc1CNC(=O)CSc1ccc(-c2ccncc2)nn1	i	16.7	-2.2	-0.182	-0.81
COCCN1C(=O)N[C@@H](c2ccccc2)[C@@H](C(=O)OC)[C@H]1C	i	x	x	x	x
Cc1ccc(C(=O)N/C(=C/c2cn(-c3ccccc3)nc2-c2ccccc2)C(=O)O)cc1	i	x	0.9	0.0536	x
CC(=O)c1cc(C#N)c(SCC(=O)OC(C)C)nc1C	i	92.6*	-1.8	-0.42	0.15
CC(Sc1nnc(-c2ccc(O)cc2)o1)C(=O)Nc1cccc2ccccc12 (stereo not given)	i	77.4*	-11.0	0.613	0.11
c1ccc2[nH]c(N3CCOCC3)nc2c1	i	60.7*	2.9	x	0.19
Cc1ccc(/C(O)=C2/C(=O)C(=O)OC2c2ccc(Cl)cc2)cc1 (stereo not given)	i	15.8	-24.2	x	-0.33
COc1cccc(Nc2nc3ccc(OC)cc3s2)c1	i	71.4*	-2.1	-0.157	0.16
C/C(=N/NC(=O)c1cc2ccccc2cc1O)C1C(=O)c2ccccc2C1=O	i	55.6	13.8	4.81*	-1.38
Clc1cc(Br)ccc1OCCOCCN1CCOCC1	i	-50.0	1.4	-0.361	-0.83
COC(=O)CNC(=O)CCCCC(=O)NCC(=O)OC	i	18.2	12.5	x	-0.47
Cc1nc2cc(C(F)(F)F)ccc2n1C	i	75.0*	2.4	-0.651	-0.3
O=C1C=C(Nc2ccc(O)cc2)CC(c2ccco2)C1 (stereo not given)	i	-133.3	-23.2	1.76	6.78*
CCCc1cc(=O)[nH]c(SCC(=O)NC(=O)OCC)n1	x	27.0	-1.3	-0.441	0.25
CCc1nnc(NC(=O)CSc2nnc(Cc3cc(=O)[nH]c(=O)[nH]3)n2-c2cccc(OC)c2)s1	i	-77.8	0.5	0.0228	0.3
CN(C)/C=C/C(=O)c1ccccc1OCc1cnc(Cl)s1	i	x	-3.8	-0.00419	-0.04
O=C(Oc1ccc(NC2=C(Cl)C(=O)c3ccccc3C2=O)cc1)c1ccc([N+](=O)[O-])cc1	i	62.5*	-3.8	-0.529	-0.06
CC1=C(C(=O)OCCOc2ccccc2)C(c2ccsc2)NC(=O)N1C (stereo not given)	i	0.0	2.5	-1.31	-0.28
Cc1ccccc1-n1ncc2c(SCC(=O)NCc3cccs3)ncnc21	i	41.9	2.2	x	3.57*
Cc1ccsc1/C=N/NC(=O)c1ccncc1	i	18.5	-39.2	0.917	-1.21
COc1nc(OC)nc(N2CCC(C(=O)NCc3cccs3)CC2)n1	i	-5.3	-5.8	0.19	3.48*
CCOC(=O)CNNC(=O)Nc1ccc(Cl)c(Cl)c1	x	75.0*	3.1	0.519	0.08

High-throughput results: PubChem, several laboratories
